Screening results: PubChem BioAssay, several laboratories
A selection: hits, their analogues and other compounds. The true share with any hit is near 1.7%.
MIN6 prolif: induces beta-cell replication in MIN6 cells; 330,000 tested, 0.29% active; MIN6 cells proliferation, ATPlite luminescence, 48 h; cells starved in 0.2% serum; 100% = growth in 10% serum; proliferation, % at 10 µM; AID 2380;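 active = compounds whose signal lies at least 3.5 SD above the mean of all wells on their plate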;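 also: 0% = DMSO-treated cells in low-serum medium and 100% = 10% serum control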
CHT PAM: allosterically activates the human high affinity choline transporter. Q9GZV3. 310,000 tested, 0.49% active. AID 488977. CHT-expressing cells, membrane potential dye, choline EC20; active compounds read high; LV-AA mutant CHT in HEK293 cells. B-score at 10 µM;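 active = initial fluorescence not abnormally high and integrated response B-score, plate-corrected, over 3 SD above library mean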
Target sequence (Q9GZV3 whole entry, looked up): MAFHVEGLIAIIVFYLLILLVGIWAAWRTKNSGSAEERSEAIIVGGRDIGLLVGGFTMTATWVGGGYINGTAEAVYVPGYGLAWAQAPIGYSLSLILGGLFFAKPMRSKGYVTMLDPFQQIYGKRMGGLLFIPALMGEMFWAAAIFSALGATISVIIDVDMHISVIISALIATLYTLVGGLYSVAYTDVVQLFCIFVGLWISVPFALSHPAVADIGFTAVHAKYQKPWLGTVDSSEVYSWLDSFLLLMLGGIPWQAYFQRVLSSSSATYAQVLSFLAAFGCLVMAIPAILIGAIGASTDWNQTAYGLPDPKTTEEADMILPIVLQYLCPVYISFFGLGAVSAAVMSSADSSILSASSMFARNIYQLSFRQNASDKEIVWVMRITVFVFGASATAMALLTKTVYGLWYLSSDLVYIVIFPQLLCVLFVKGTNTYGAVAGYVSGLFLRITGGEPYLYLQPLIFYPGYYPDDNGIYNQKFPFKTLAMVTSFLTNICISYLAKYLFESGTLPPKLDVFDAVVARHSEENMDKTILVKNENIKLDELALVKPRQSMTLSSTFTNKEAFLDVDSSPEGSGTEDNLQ
TAG inh: triacylglycerol accumulation inhibition | H9c2 cells, Nile Red lipid (TAG) fluorescence; cells loaded with 200 µM oleic acid | inhibition, % at 12.5 µM | 230,000 tested, 0.66% active | AID 651582;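 active = pattern-corrected inhibition of lipid staining of at least 50% with the nuclear-stain viability signal not falling by more than 50%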;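 also: 0% = DMSO wells and 100% = triacsin C control wells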
CHT block: inhibits the human high affinity choline transporter. CHT-expressing cells, membrane potential dye, choline response; active compounds read low. B-score at 10 µM. 310,000 tested, 0.86% active;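 active = B-score over 3 SD under the library average, and starting fluorescence ratio not unusually high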;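 also: choline stimulus applied at its EC90 after an EC20 pre-addition; B-score computed on integrated fluorescence ratio after choline addition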
CHT block conf: confirmation of human choline transporter CHT inhibitors | shares compounds with CHT block | CHT-expressing cells, choline membrane potential dye; LV-to-AA substituted CHT, HEK293 cells | CHT activity remaining % of control (active compounds read low), % at 10 µM | 2,400 tested, 70% active | AID 493221;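 active = choline transporter activity left, mean of duplicates at 10 µM, below buffer-only control mean minus 3 SD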;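 also: depolarization triggered by choline at its EC90 following an EC20 pre-addition; 0% = hemicholinium-3 full block and 100% = buffer-only control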
HEK293 MPD ctr: counter-screen for CHT inhibitors: effect in parental HEK293 cells. shares compounds with CHT block. membrane potential dye, choline response; active = decrease or increase beyond buffer ±3SD. membrane potential ratio readout (active if shifted either direction beyond buffer ±3SD; no single direction) at 10 µM. 2,400 tested, 4% active. AID 493222;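 also: parental cells lack the transporter so any hit is non-specific; ratio is peak minus trough fluorescence over baseline after EC90 choline challenge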
* marks the source's active call; other numbers are inactive results.

What do the screens show for `CCOC(=O)c1cccc(Nc2ncnc3ccccc23)c1`?
MIN6 prolif: 0.2; CHT PAM: inactive; TAG inh: -5.3; CHT block: -8.18*; CHT block conf: 24.9%*; HEK293 MPD ctr: inactive

Results for CC(=O)Nc1nc2ccccc2n1CCN1CCOCC1 ?
MIN6 prolif: -2.2; CHT PAM: inactive; CHT block: inactive

Results for Cc1ccc(CN2C(=O)C(C)Nc3ncnc(N4CCOCC4)c32)cc1 (centres undefined) ?
MIN6 prolif: -3.4; CHT PAM: inactive; TAG inh: 6.9; CHT block: inactive

What do the screens show for `COc1ccccc1/C=C1\SC(=O)N(CC(=O)NCCCn2ccnc2)C1=O`?
MIN6 prolif: -0.5; CHT PAM: inactive; CHT block: -7.06*; CHT block conf: 68.6%*; HEK293 MPD ctr: inactive

How did Cc1cc2c(cc(C(=O)N3CCC(C(=O)NC4CCCC4)CC3)n2Cc2c(F)cccc2Cl)o1 do in these assays?
MIN6 prolif: -6.9; CHT PAM: inactive; TAG inh: 12.9; CHT block: -6.59*; CHT block conf: inactive; HEK293 MPD ctr: inactive

Results for COc1cc(CNCCc2ccccc2)cc(Br)c1OCC(=O)Nc1ccccc1C ?
MIN6 prolif: -6.7; CHT PAM: inactive; TAG inh: 2.4; CHT block: -8.4*; CHT block conf: 43.5%*; HEK293 MPD ctr: inactive

Results for O=C1CCN(CCc2ccccc2)CCN1CCSc1ccccc1 ?
MIN6 prolif: 0.9; CHT PAM: inactive; TAG inh: -1.1; CHT block: -5.01*; CHT block conf: 49.5%*; HEK293 MPD ctr: inactive

Results for CN1CCN(S(=O)(=O)c2ccc(NC(=O)c3ccc(Br)o3)cc2)CC1 ?
MIN6 prolif: 2.1; CHT PAM: inactive; TAG inh: -11.7; CHT block: inactive

How did COC(=O)c1c(NC(=O)COC(=O)c2ccc(O)cc2)sc2c1CCCCC2 do in these assays?
MIN6 prolif: -6.2; CHT PAM: inactive; TAG inh: -3.1; CHT block: inactive

How did Oc1c(Br)cc(/C=N/NC(=S)NCc2ccco2)cc1Br do in these assays?
MIN6 prolif: -1.4; CHT PAM: inactive; TAG inh: -7.1; CHT block: -5.06*; CHT block conf: 67.3%*; HEK293 MPD ctr: inactive

What do the screens show for `Cc1ccc(-c2cnc(-c3ccccc3C(=O)O)o2)cc1`?
MIN6 prolif: -1.7; CHT PAM: inactive; CHT block: inactive

How did Cc1ccc(-c2c[n+](CC(=O)c3cccs3)c3n2CCC3)cc1 do in these assays?
MIN6 prolif: -2.2; CHT PAM: inactive; TAG inh: -15.5; CHT block: inactive

How did CCN1CCN(c2cc(C)c3cc(NC(=S)N4CCC5(CC4)OCCO5)ccc3n2)CC1 do in these assays?
MIN6 prolif: -1.5; CHT PAM: inactive; TAG inh: 34.1; CHT block: -5.02*; CHT block conf: 39.6%*; HEK293 MPD ctr: inactive

What do the screens show for `O=C(NC1CCCCC1)C(c1ccccc1)N(C(=O)c1cccs1)c1ccc2c(c1)OCO2` (centres undefined)?
MIN6 prolif: -2.7; CHT PAM: inactive; CHT block: inactive

Results for Cc1ccc(C(=O)N2CCN(c3ccc(F)cc3)CC2)cc1S(=O)(=O)N1CCCCC1 ?
MIN6 prolif: -2.0; CHT PAM: inactive; TAG inh: -27.6; CHT block: inactive

What do the screens show for `COc1cc(/C=C2\S/C(=N/S(=O)(=O)c3ccccc3)NC2=O)c([N+](=O)[O-])cc1OC`?
MIN6 prolif: -0.7; CHT PAM: inactive; CHT block: -8.18*; CHT block conf: 52.8%*; HEK293 MPD ctr: inactive

Results for Cc1ccccc1-c1cnc(C(O)c2c(C)ccc3ccccc23)[nH]1 (centres undefined) ?
TAG inh: -16.8

How did CCOC(=O)N1CCN(C(=O)c2oc3ccc(S(=O)(=O)N4CCCCCC4)cc3c2C)CC1 do in these assays?
MIN6 prolif: -1.4; CHT PAM: inactive; TAG inh: -13.7; CHT block: -6.18*; CHT block conf: 67.2%*; HEK293 MPD ctr: inactive

Results for CCCNC(=O)CCCN1C(=O)c2ccccc2Sc2ncccc21 ?
MIN6 prolif: -3.3; CHT PAM: inactive; CHT block: inactive

How did Cc1ccccc1N(C)S(=O)(=O)c1ccc2[nH]cc(C(=O)NCC3CCCO3)c(=O)c2c1 (centres undefined) do in these assays?
MIN6 prolif: -1.8; CHT PAM: inactive; CHT block: -6.96*; CHT block conf: 67.8%*; HEK293 MPD ctr: inactive

What do the screens show for `CSC1=NS(=O)(=O)c2c(C)nn(C)c2S1`?
MIN6 prolif: -1.4; CHT PAM: inactive; TAG inh: -2.9; CHT block: -8.03*; CHT block conf: 29.1%*; HEK293 MPD ctr: inactive

Results for COc1cc(-c2nc3cnccc3n2C)cc(OC)c1OC ?
MIN6 prolif: -3.6; CHT PAM: inactive; TAG inh: 3.2; CHT block: inactive

What do the screens show for `CCCCN(CCCC)CCCNC(=O)C12CN(Cc3ccccc3)CC1C(c1cccc([N+](=O)[O-])c1)=NO2` (centres undefined)?
MIN6 prolif: -4.3; CHT PAM: inactive; TAG inh: 24.4; CHT block: -10.5*; CHT block conf: 15.2%*; HEK293 MPD ctr: inactive

Results for CCCc1ccc(OCc2ccc(C(=O)NCc3cccnc3)o2)c(OC)c1 ?
MIN6 prolif: -3.9; CHT PAM: inactive; TAG inh: -17.5; CHT block: -5.65*; CHT block conf: 68.5%*; HEK293 MPD ctr: inactive

How did O=C(C[n+]1cc(Br)cc2ccccc21)c1ccc(Br)cc1 do in these assays?
MIN6 prolif: -4.6; CHT PAM: inactive; CHT block: -5.71*; CHT block conf: 29.6%*; HEK293 MPD ctr: inactive

What do the screens show for `COC(=O)C1=C(N)Oc2cc(C)n(CCc3ccccc3)c(=O)c2C1c1cccnc1` (centres undefined)?
MIN6 prolif: -1.2; CHT PAM: inactive; TAG inh: 15.3; CHT block: -5.18*; CHT block conf: 69.2%*; HEK293 MPD ctr: inactive

Results for CC[n+]1c(/C=C(\C)OC)sc2ccccc21 ?
MIN6 prolif: -0.9; TAG inh: -6.2

What do the screens show for `CC1CCN(CC(O)CN2c3ccccc3Sc3ccccc32)CC1` (centres undefined)?
MIN6 prolif: -5.5; CHT PAM: inactive; CHT block: inactive

Results for CCc1cc(CNC(=O)c2ccc(OC3CCN(C(C)=O)CC3)c(OC)c2)on1 ?
MIN6 prolif: -1.5; CHT PAM: inactive; CHT block: inactive

How did Cc1c(Cl)cccc1NCC(=O)NN=C1CCCC1 do in these assays?
MIN6 prolif: -3.1; CHT PAM: inactive; TAG inh: 7.2; CHT block: -5.07*; CHT block conf: 47.7%*; HEK293 MPD ctr: inactive
